# Article PMC4336329 (PLoS ONE, 2015)
# The whole screen tested about 310,000 compounds, of which about 14,000 (4.5%) showed an effect of 50% or more. The effect is printed as a negative number. Shown is part of a subset that was picked to be rich in strong results.
# Biological target: human ether-à-go-go-related gene (hERG) potassium channel (human, UniProt Q12809)
# Assay: primary screen, population patch clamp on CHO cells stably expressing hERG; higher = less effect of the substance
# 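Note: peak tail current of the secondary pulse compared with the same well before compound.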
# Sequence of human ether-à-go-go-related gene (hERG) potassium channel (Q12809 whole entry, looked up): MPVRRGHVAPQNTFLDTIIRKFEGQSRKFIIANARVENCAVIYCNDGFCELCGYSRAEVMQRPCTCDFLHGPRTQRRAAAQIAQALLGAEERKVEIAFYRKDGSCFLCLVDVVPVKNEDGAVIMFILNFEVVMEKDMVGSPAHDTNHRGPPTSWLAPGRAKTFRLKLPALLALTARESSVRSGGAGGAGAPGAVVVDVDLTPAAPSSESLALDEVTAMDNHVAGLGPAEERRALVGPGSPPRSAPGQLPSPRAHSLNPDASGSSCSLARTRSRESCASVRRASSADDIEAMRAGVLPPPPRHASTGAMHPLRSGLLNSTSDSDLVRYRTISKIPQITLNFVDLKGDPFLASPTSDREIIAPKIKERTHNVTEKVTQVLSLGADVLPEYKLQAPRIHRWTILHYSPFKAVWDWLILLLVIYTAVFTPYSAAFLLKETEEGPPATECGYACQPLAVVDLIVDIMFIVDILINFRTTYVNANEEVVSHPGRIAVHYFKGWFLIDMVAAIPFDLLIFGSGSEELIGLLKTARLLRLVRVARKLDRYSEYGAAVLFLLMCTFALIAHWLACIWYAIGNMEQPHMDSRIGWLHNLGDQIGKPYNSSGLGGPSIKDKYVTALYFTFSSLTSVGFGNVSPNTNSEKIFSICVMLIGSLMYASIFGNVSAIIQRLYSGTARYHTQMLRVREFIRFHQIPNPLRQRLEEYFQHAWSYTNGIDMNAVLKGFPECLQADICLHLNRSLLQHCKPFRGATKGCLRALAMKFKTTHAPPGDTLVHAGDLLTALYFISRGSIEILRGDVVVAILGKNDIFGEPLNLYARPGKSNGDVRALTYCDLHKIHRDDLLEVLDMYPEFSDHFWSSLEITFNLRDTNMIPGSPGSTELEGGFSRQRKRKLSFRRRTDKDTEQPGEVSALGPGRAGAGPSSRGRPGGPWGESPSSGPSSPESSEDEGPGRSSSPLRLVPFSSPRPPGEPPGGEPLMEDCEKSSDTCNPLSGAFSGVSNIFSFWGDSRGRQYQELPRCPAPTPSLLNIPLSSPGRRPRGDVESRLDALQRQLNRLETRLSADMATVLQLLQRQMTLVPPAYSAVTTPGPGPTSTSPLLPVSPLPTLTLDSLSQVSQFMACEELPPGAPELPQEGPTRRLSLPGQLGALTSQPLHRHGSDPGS
row,SMILES,"hERG current change (%, negative = inhibition) at 10uM"
1,Cc1ccc(C2Nc3ccccc3NC3=C2C(=O)CC(C)(C)C3)c(O)c1 (stereo not shown),3.15%
2,CCCCC(CC)C(=O)Nc1ccc(Nc2ccccc2)cc1 (stereo not shown),-12.8%
3,Cc1cccc2nc(CSc3nnnn3-c3ccccc3)cn12,-41.5%
4,O=C(NC12CC3CC(CC(C3)C1)C2)c1ccccc1,6.99%
5,O=C(Nc1ccc(Cl)cc1)N1CCN(c2ncccn2)CC1,-13.2%
6,CCN1CCN(Cc2nc(N)nc(Nc3ccc(C)c(C)c3)n2)CC1,-65.8%
7,O=C(NC1CCCCC1)C(c1ccc2ncccc2c1)N(Cc1ccc(F)cc1)C(=O)c1cccs1 (stereo not shown),-22%
8,COc1ccc(CN(CCC(c2ccc(F)cc2)C2CCOC(C)(C)C2)C(=O)c2ccco2)cc1 (stereo not shown),-52.1%
9,CCCCC(=O)Nc1ccc2c(c1)nc(CCN1CCN(c3ccccn3)CC1)n2C,-56.5%
10,CC1CCN(C(=O)c2[nH]cnc2C(=O)NC2CCN(C(=O)OC(C)(C)C)CC2)CC1,9.62%
11,CC(C)C1CCN(C(=O)C2CCC(=O)N(CCc3ccc(Cl)cc3)C2)CC1 (stereo not shown),-52.6%
12,CCOc1ccc(NC(=O)C(CC(=O)O)Cc2ccccc2)cc1 (stereo not shown),5.94%
13,Cc1c(C(=O)N2CCN(c3ccccc3)CC2)sc2ncnc(N3CCC(C)CC3)c12,-29.9%
14,O=C(O)C(=O)O.OC(CNC1CCCc2ccccc21)COc1ccc2ccccc2c1 (stereo not shown),-72.3%
15,COCCOC(=O)C(C#N)c1nc2ccccc2nc1N1CCN(Cc2ccccc2)CC1 (stereo not shown),-64.3%
16,O=C(Nc1cccc([N+](=O)[O-])c1)c1cccc(C(=O)Nc2cccc([N+](=O)[O-])c2)c1,24.1%
17,CCN1CCN(CCCNC(=O)c2csc3c2CCCCC3)CC1,-7.21%
18,CCCCCc1cc(=O)oc2c(C(CCN3CCCCC3)c3cc(OC)c(OC)c(OC)c3)c(OC)cc(OC)c12 (stereo not shown),-74.6%
19,CCN(CC)CCCN1C=C2C(=O)C(C)(OC(=O)CCc3ccccc3)C(=O)C=C2C=C1c1ccc(C#N)cc1 (stereo not shown),-37.6%
20,COc1ccc(N(CC(=O)N2CCCCC2)S(=O)(=O)c2c(C)nn(C)c2C)cc1,4.36%
21,Nc1nc(Cl)nc2ccc(Br)cc12,7.87%
22,Cc1nnc(SCC(=O)N2CCc3ccccc3C2)n1-c1ccccc1,-23.6%

row,SMILES,"hERG current change (%, negative = inhibition) at 10uM"
1,CCOc1ncccc1C(=O)N1CCN(c2cc(Cl)ccc2C)CC1,-4.75%
2,CC(O)c1nc2ccccc2n1CCCOc1ccccc1 (stereo not shown),-7.48%
3,Cc1ccc(C)c(NC(=S)NC(C)C(c2ccccc2)N2CCN(C)CC2)c1 (stereo not shown),-48%
4,COc1cc2ccccc2cc1C(=O)N1CCCC1,7.7%
5,Cc1noc(C)c1C(=O)NCCc1ccccc1,0.324%
6,CCOC(=O)C1CCN(c2c(NCCCN3CCCCC3)c(=O)c2=O)CC1,6.88%
7,Cc1sc2nc(CSc3ccccc3)nc(N3CCOCC3)c2c1C,2.04%
8,N#CCCN1CCN(C(=S)c2ccc(-c3cc(Cl)ccc3Cl)o2)CC1,-12.3%
9,CCOC(=O)C(=O)NN=C(c1ccccc1)c1ccccc1,9.79%
10,CCOC(=O)c1ccc(NC(=O)c2cc3c(s2)CCC3)cc1,6.15%
11,COc1ccc(C(CNC(=O)COc2ccc(Br)cc2F)N2CCCC2)cc1 (stereo not shown),-78.6%
12,CCOc1ccc(NC(=O)CSc2nncn2C)cc1,18.7%
13,CCc1ccc(S(=O)(=O)Nc2c(NC3CCCCC3)c3ccccc3oc2=O)cc1,-3.7%
14,CC/C(=C/c1sc2ccccc2[n+]1CC)SC.COS(=O)(=O)[O-],0.104%
15,Cc1ccc(C(=O)N2CCCCC2)cc1S(=O)(=O)N1CCOCC1,22%
16,CCc1ccc(Nc2n[n+](-c3ccccc3)c(-c3ccc(OC)c(Br)c3)s2)cc1.[Cl-],-44%
17,COc1ccccc1N1CCN(CCN2C(=O)C3CCCN3C2=O)CC1 (stereo not shown),12%
18,Cc1nn(C(C)C)c(C)c1CN1CCCC(CCC(=O)NCc2ccccc2F)C1 (stereo not shown),0.286%
19,COc1cc2c(cc1OC)C(COc1ccc([N+](=O)[O-])cc1)NCC2 (stereo not shown),-76.6%
20,O=C(NCC(=O)N1CCN(Cc2ccccc2)CC1)c1ccc(Cl)cc1,-27.9%
21,Cc1ccc(NC(=S)N(CCCN2CCN(C)CC2)Cc2cccs2)cc1,-51.3%
22,CO/N=C(\C(=O)O)c1csc(NN=C(C)C)n1,16.2%

row,SMILES,"hERG current change (%, negative = inhibition) at 10uM"
1,O=S(=O)(NC1CCCCC1NS(=O)(=O)c1ccc(F)cc1)c1ccc(F)cc1 (stereo not shown),-5.29%
2,COc1ccccc1N1C(=O)CC(N2CCN(c3ccc(F)cc3)CC2)C1=O (stereo not shown),-1.99%
3,CCOC(=O)c1c(NC(=O)COC(=O)c2ccccn2)sc(C(=O)N(C)C)c1C,4.44%
4,CS(=O)(=O)Nc1ccc(C2=NN(C(=O)c3ccco3)C(c3ccco3)C2)cc1 (stereo not shown),-72.3%
5,Cc1nn(CC(=O)NCCCN2CCN(C)CC2)c(=O)c2cc(-c3ccccc3)nn12,0.586%
6,Cc1nc(SCC(=O)NC2CCS(=O)(=O)C2)c2c(C)c(C)sc2n1 (stereo not shown),6.15%
7,Cc1ccc(CSc2ncnc3ccccc23)cc1,11.3%
8,Cn1nc(C(=O)NC2CCCCC2)c2c1-c1ccccc1S(=O)(=O)C2,11.7%
9,CC(C)(C)C1CCc2c(sc(NC(=O)c3ccco3)c2C(N)=O)C1 (stereo not shown),19.8%
10,COC(=O)c1nn(-c2ccccc2)c(Cl)c1/C=N/OCc1ccc(Cl)cc1Cl,20.6%
11,CN1CCc2c(n(CC(O)CNCc3ccccc3)c3ccccc23)C1=O.Cl (stereo not shown),-52.8%
12,CCn1c(SCC(=O)Nc2cc(C)on2)nnc1-c1ccc(S(=O)(=O)N2CCN(C)CC2)cc1,-23.1%
13,Fc1ccc(/C=N/Nc2cc(N3CCOCC3)ncn2)cc1,15.4%
14,CC(C)CCn1cnc2c(oc3nc4c(cc32)CCCC4)c1=O,-16.6%
15,Cn1c(-c2ccccc2)cnc1SCC(=O)N1CCCc2ccccc21,-27.9%
16,CC(C)C(c1nnnn1Cc1ccccc1)N1CCN(Cc2ccco2)CC1.Cl (stereo not shown),-32.1%
17,COc1ccc(/C=N/NC(=O)c2c(C)nc3ccc(Br)cn23)cc1OC,-0.597%
18,CCOC(=O)C1CCN(C(=O)CN(c2ccc3c(c2)OCCO3)S(=O)(=O)c2ccccc2)CC1,-53.1%
19,O=C(Cc1ccc([N+](=O)[O-])cc1)N/N=C/c1cccnc1,-9.63%
20,NNc1nnnc2c1sc1nc(N3CCOCC3)c3c(c12)CCCC3,5.3%
21,Cc1ccc2[nH]c3c(=O)n(CCN4CCOCC4)cnc3c2c1,-17.5%
22,Cc1ccccc1N1CCN(C2CCCN(C(=O)c3cc[n+]([O-])cc3)C2)CC1 (stereo not shown),9.87%

row,SMILES,"hERG current change (%, negative = inhibition) at 10uM"
1,O=C(N/N=C/c1ccccn1)c1cccc(NC(=O)c2ccccc2Cl)c1,-4.9%
2,CCc1ccc(NC(=O)C(=O)NCCN2CCN(C(=O)c3ccco3)CC2)cc1,-67%
3,COc1ccc(-c2[nH]n(-c3ccc([N+](=O)[O-])cc3)c(=O)c2C=NCc2ccncc2)cc1,-3.44%
4,S=C(NCCN(C1CCCCC1)C1CCCC1)Nc1cccc(Cl)c1,-71.3%
5,COc1ccc(C(O)P(=O)(OCC(C)C)c2ccc(N(C)C)cc2)c(OC)c1 (stereo not shown),-3.56%
6,COc1ccc(CCNC(=O)CSCc2ccc([N+](=O)[O-])cc2)cc1,-44.8%
7,N#Cc1cccnc1N1CCN(C(=O)c2ccc3c(c2)S(=O)(=O)c2ccccc2C3=O)CC1,-22.7%
8,Cc1ccccc1C(=O)N1CCN(c2ccc(NC(=O)c3cccs3)cc2)CC1,4.97%
9,Cc1ccc(C)c(NC(=O)COC(=O)c2cccc3c2C(=O)c2ccccc2C3=O)c1,-14.2%
10,CCCn1c(=N)c(S(=O)(=O)c2ccccc2)cc2c(=O)n3ccccc3nc21,-15.6%
11,Cc1ccc(-n2nc3c(c2NC(=O)c2ccco2)CS(=O)C3)cc1 (stereo not shown),-8.69%
12,Cc1cc(OCC(=O)NCc2ccncc2)c2c(C)cc(=O)oc2c1,-30.1%
13,COC(=O)C1=C(c2ccc(OC)c(OC)c2)C[C@@H]2CC[C@H]1N2C(=O)NCC1CC1,15.1%
14,COc1ccc2nc(C)cc(N3CCOCC3)c2c1,-14.6%
15,CCOc1ccc2nc(N(CCCN(C)C)C(=O)c3ccc4c(c3)CCCC4)sc2c1.Cl,-14.1%
16,COc1ccc(N2CCN(C(=O)c3cc(C)oc3C)CC2)cc1,12.7%
17,CCc1nnc(NC(=O)CSc2nnc(COc3ccccc3)n2Cc2ccccc2)s1,5.71%
18,O=C(c1cc(COc2ccc(F)cc2F)on1)N1CCOCC1,17.7%
19,CCOC(=O)C1(Cc2cccc(OC)c2)CCN(Cc2ccc(OC)c(O)c2)CC1,-77.9%
